What all share (test): PBM binding z-score (relative to random genomic background probes); higher = stronger binding; sequences stand for … in GC…GCGATTGACAGCGTAGAATGAAGG
In experiment [1] the test system is RARb homodimer (NR concentration 270 nM). Put shortly: (§1)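 Custom Agilent 4×180K protein-binding microarrays carried double-stranded probes. Their 34-nt variable regions held direct-repeat seeds, single-nucleotide variants, half-site ablations and random human genomic background sequences. Arrays were incubated 1 h with ligand-free nuclear receptor dimers in PBS pH 7.4, 2% milk, 0.02% Triton X-100, 1 mM DTT, 0.2 mg/mL BSA and 0.4 mg/ml salmon testes DNA. Antibodies against each partner (one per run) detected binding, and scanned fluorescence was regression-normalized. Binding z-scores use random background probes as reference.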

Experiment [2] deals with RARg:RXRa (NR concentration 270 nM, RXRa partner concentration 90 nM). The method in brief:
as §1

Experiment [3] deals with RARg homodimer (NR concentration 270 nM). The method in brief:
as §1

The test system of experiment [4] is RXRa DBDmut IVT, anti-RXR (DBD mutation: RXRa K156A/R161A, NR concentration 90 nM). The method in brief: as §1
The test system of experiment [5] is RXRa homodimer (NR concentration 180 nM). Put shortly: as §1
Experiment [6] concerns THRa:RXRa (NR concentration 90 nM, RXRa partner concentration 90 nM). Put shortly:
as §1

For experiment [7], the system named is THRa homodimer (NR concentration 90 nM). Put shortly:
as §1

Experiment [8] has as its system VDR homodimer (NR concentration 270 nM). The method in brief: as §1

Regarding AATACAGGGTCATCGTAGACCAGAGTACGCACAG, the PBM binding z-score in experiment [1] worked out at 3.31; in experiment [2], 5.66; in experiment [3], 5.19; in experiment [4], 3.73; in experiment [5], 6.72; in experiment [6], 3.67. The results for the PBM binding z-score in experiment [7] and in experiment [8] were 1.24 and 4.03, respectively.

Consider TCATATAGGTAAATGCTAAGTGAAAGTCCGATCT, for which the PBM binding z-score in experiment [1] was 0.0173; in experiment [2], 0.4; in experiment [3] it was 0.337; in experiment [4], 1.68; in experiment [5], 0.615; in experiment [6] it was 0.0115. Also, the PBM binding z-score in experiment [7] is -0.264; in experiment [8], 0.0364.

As for ATCTCTAGGTAACAAGTTTAGTGAAAGAGAGGAC, the PBM binding z-score in experiment [1] turned out to be 0.455; in experiment [2] it was 0.384; in experiment [3] it was 0.772; in experiment [4], 0.0199; in experiment [5], 0.165; in experiment [6], 0.929. In addition, the PBM binding z-score stood at 0.836 in experiment [7] and 0.684 in experiment [8].

As for CGAACGAGGGCATGAGTTGACAGCAAATGCCGAT, the PBM binding z-score in experiment [1] amounted to 0.912; in experiment [2] it was 1.52; in experiment [3] it was 1.6; in experiment [4] it was 2.28; in experiment [5], 0.957; in experiment [6], 1.45. The PBM binding z-score in experiment [7] is -0.266; in experiment [8] it was 1.65.

As to GATACTGGGTCAGCTAGAGGCCAGAGTATGGAAA, the PBM binding z-score in experiment [1] is 2.73; in experiment [2] it was 5.04; in experiment [3], 3.76; in experiment [4] it was -0.654; in experiment [5], 1.82; in experiment [6], 1.75. Moreover, the PBM binding z-score in experiment [7] is -0.395; in experiment [8] it was 0.0442.

Take AGAATGAGGTTATTAAGATCAGGGATTTGCGGTC: the PBM binding z-score in experiment [1] was found to be 0.902; in experiment [2], 1.19; in experiment [3], 1.05; in experiment [4], 1.96; in experiment [5], 1.76; in experiment [6], 2.29. The PBM binding z-score in experiment [7] came out at 0.681; in experiment [8], 1.2.

Regarding CCGACTGGGGCATAAAGTTACCATAAGCCAGCCC, the PBM binding z-score in experiment [1] was -0.229; in experiment [2], -0.0793; in experiment [3] it was 0.0317; in experiment [4], 0.0675; in experiment [5] it was 0.0317; in experiment [6], -0.417. The PBM binding z-score in experiment [7] was -0.689; in experiment [8] it was -0.27.

The values above are taken from the supplement of paper PMC6555819.
